Out of some 2,400 compounds screened, about 2,200 (92%) were called active. So high a share suggests a set chosen from earlier hits. The list shows a part of the results. Values without a mark were called inactive.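 The calls were made as follows: active = mean inhibition over triplicate runs exceeds the cutoff derived for the earlier primary screen (cut at about 25% in these data); inactive = the rest.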

Platelet-activating factor acetylhydrolase IB subunit alpha2 (Homo sapiens), sequence (P68402 whole entry, looked up): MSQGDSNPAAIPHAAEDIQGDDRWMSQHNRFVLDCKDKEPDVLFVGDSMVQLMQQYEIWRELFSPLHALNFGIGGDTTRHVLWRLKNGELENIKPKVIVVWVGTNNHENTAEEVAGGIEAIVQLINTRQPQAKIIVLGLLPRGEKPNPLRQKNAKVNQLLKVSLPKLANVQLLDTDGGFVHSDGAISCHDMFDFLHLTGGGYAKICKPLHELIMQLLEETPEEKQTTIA

The assay addresses Platelet-activating factor acetylhydrolase IB subunit alpha2 (Homo sapiens) (UniProt P68402). The assay can be described thus: PAFAH1B2 inhibitors, confirmation, biochemical, fluorescence polarization, FP-rhodamine probe, triplicate (AID 493034).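 Also: 0% = enzyme with DMSO and 100% = wells lacking PAFAH1B2 protein; inhibitors lower polarization by leaving the probe unbound.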 The note with it: recombinant PAFAH1B2, FP-rhodamine probe fluorescence polarization; at 3.39 µM; active compounds read high.
`O=P(NS(=O)(=O)c1ccc(Cl)cc1)(Oc1ccccc1)Oc1ccccc1`: the inhibition was 81.3% (active).

Consider `Cc1ccc(Sc2ccc(C=C3C(=O)N(C)C(=O)N(C)C3=O)o2)cc1`, for which the inhibition is 62.6% (active).

Regarding `Nc1ccc2cc(Br)ccc2c1`, the inhibition was 70.6% (active).

As for `O=C(O)C1(c2ccc(Cl)cc2)CCC1`, the inhibition is 37% (active).

For the compound `BrCC(Br)C1CCC(Br)C(Br)C1` (configuration not stated), the inhibition is 56.7% (active).

Consider `C=C[C@@H]1C[C@@]1(C)[C@@H](NP(=O)(c1ccccc1)c1ccccc1)c1ccccc1`, for which the inhibition is 29.2% (active).

`O=c1[nH]c(=S)n(Cc2ccc(F)cc2)c(O)c1/C=N/N1CCCCC1`: the inhibition was 38.2% (active).

On to `CC1CC(OP(O)(=S)c2ccc(N(C)C)cc2NC(=O)c2cccs2)CC(C)(C)C1` (configuration not stated), for which the inhibition is 17.3%.

For the compound `FC(F)(F)c1cccc(-n2nnnc2C2(N3CCOCC3)CCCCC2)c1`, the inhibition is 23.3%.

Regarding `CNC(=O)Oc1ccc(C(=O)N2c3ccccc3NC(=O)C2C)cc1` (configuration not stated), the inhibition is 43.6% (active).

With `COC(=O)C1=C(c2ccc(C(C)=O)cc2)C[C@@H]2CC[C@H]1N2C(=O)NCc1ccc(C(F)(F)F)cc1`, the inhibition is 28% (active).

For `O=P(NS(=O)(=O)c1ccc(Br)cc1)(Oc1ccccc1)Oc1ccccc1`, the inhibition is 78.1% (active).

On to `O=C1CN=C(c2ccccc2)c2ccccc2N1Cc1ccc(C(F)(F)F)cc1`, for which the inhibition was 57.8% (active).

Consider `Cc1ccc2c(c1)=NC(=O)/C(=C/c1c(O)[nH]c(=O)[nH]c1=O)C=2`, for which the inhibition was 21.7%.

As for `O=C(N/N=C/c1c(O)n(Cc2ccc(F)cc2)c(=O)[nH]c1=O)c1ccccc1`, the inhibition is 23.9%.

`O=C(Cc1ccc(N(CCCl)CCCl)cc1)NC(Cc1ccc(Cl)cc1)C(=O)O` (configuration not stated): the inhibition was 63% (active).

Take `NP(=O)(OCCCc1ccccc1)Oc1ccccc1` (configuration not stated): the inhibition was 51.6% (active).

As to `O=c1[nH]c(=S)n(Cc2ccc(F)cc2)c(O)c1C=NCC1CCCO1` (configuration not stated), the inhibition was 27.5% (active).

On to `O=C1NC(=O)C(=Cc2ccc(-c3ccc(F)cc3O)o2)C(=O)N1`, for which the inhibition was 20.5%.

On to `Cc1ccc(S(=O)(=O)NP(=O)(Oc2ccccc2)Oc2ccccc2)cc1`, for which the inhibition is 51.9% (active).

On to `O=C1CC(=O)N(Cc2ccccc2)C(=S)N1`, for which the inhibition is 15.9%.

Turning to `COC(=O)C1=C(c2ccc(C(C)=O)cc2)C[C@@H]2CC[C@H]1N2C(=O)NCc1ccc(F)cc1`, the inhibition was 23.9%.

Take `O=C(OCCN1CCOCC1)C1(c2ccccc2)CCCC1`: the inhibition is 32.4% (active).

For the compound `O=C(N/N=C/c1c(O)n(Cc2ccc(F)cc2)c(=S)[nH]c1=O)c1ccncc1`, the inhibition was 40.2% (active).

Take `O=C(O)CCn1cc(C=C2C(=O)NC(=O)NC2=O)c(-c2ccc(Br)cc2)n1`: the inhibition was 36.4% (active).

As to `O=S(=O)(c1ccc(Cl)cc1)c1ccc(Cl)cc1`, the inhibition is 42.9% (active).

As for `O=C(Cc1ccccc1)NC(Cc1ccc(Cl)cc1)C(=O)O` (configuration not stated), the inhibition was 28.4% (active).

Turning to `O=C(O)c1c[nH]c2ccc(S(=O)(=O)N(CCCl)CCCl)cc12`, the inhibition was 26% (active).

For the compound `Cc1ccc(OCCOc2cccc(C=C3C(=O)NC(=O)NC3=O)c2)cc1`, the inhibition is 36.7% (active).

Consider `Cc1ccc(-c2nc3ccc(Cl)cc3n2OC(=O)N(C)C)cc1`, for which the inhibition is 59% (active).

In the case of `Cn1c(O)c(/C=C2\N=c3ccccc3=C2CCNC(=S)NC2CC2)c(=O)n(C)c1=O`, the inhibition is 84.3% (active).

As for `CNC(=O)O/N=C(\N)Cc1csc2ccc(Cl)cc12`, the inhibition was 54.9% (active).

`O=P(O)(Oc1ccccc1)OC(c1ccccc1)C(F)(F)C(F)(F)F` (configuration not stated): the inhibition is 85.5% (active).

With `O=c1[nH]c(=S)n(CCC2=CCCCC2)c(O)c1/C=N/Nc1ccccc1`, the inhibition is 29.8% (active).

For `O=c1[nH]c(=S)n(Cc2ccc(F)cc2)c(O)c1/C=N/N1CCCCCC1`, the inhibition is 27.4% (active).

`Nc1ccc(C2(c3ccc(N)cc3)CCCCC2)cc1`: the inhibition was 45.2% (active).

Take `NP(=O)(OCCCc1ccccc1)Oc1ccc(Cl)cc1` (configuration not stated): the inhibition was 88.8% (active).

For the origin of these results see PubChem BioAssay AID493034 (The Scripps Research Institute Molecular Screening Center, 2011).
